Shown are actives, neighbours in structure and some others; about 12% of the full set was active somewhere.
L3MBTL1 block: inhibitors of human L3MBTL1; Q9Y468; AlphaScreen L3MBTL1–H3K9me1 peptide binding; Potency, µM (titrated, usually from 57.1 µM), without a hit: top-dose activity, negative = inhibition, most hits filed as inhibitors; actives 0.66% (n = 230,000); note: % is set by controls: 0 for no effect and ±100 for the full control effect; nearly all actives have a fitted effect of over 60% in size
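L3MBTL1 (50 nM) pre-complexed 30 min with biotinylated H3(1-15)K9me1 peptide (75 nM), then compounds added for 30 min at room temperature; AlphaScreen streptavidin donor/nickel chelate acceptor beads (10 ug/mL final) read after 30 min dark incubation.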
BAZ2B inh: inhibitors of human BAZ2B bromodomain; AlphaScreen BAZ2B-H3K14Ac peptide displacement; actives 4.4% (n = 360,000); AID 504333; Potency, µM (top dose mostly 114 µM), for the others: at the top dose activity change, negative = inhibition, actives largely listed as inhibitors; note: % is set by controls: 0 for no effect and ±100 for the full control effect; nearly all actives have a fitted effect of over 60% in size
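Inhibition is scored as reduced AlphaScreen emission. The BAZ2B/b-H3(5-23)K14Ac complex (50 nM each) in PBS pH 7.4, 0.01% Tween-20 meets compound (up to 110 uM) for 30 min at RT before bead addition.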
HP1b binding inh: blocks HP1-beta chromodomain binding to methylated histone tails; P83916; Potency, µM (titrated, usually from 114 µM), without a hit: top-dose activity change, negative = inhibition, usual class: inhibitors; actives 0.56% (n = 390,000); AlphaScreen HP1-beta / biotin-H3K9me3 peptide binding; note: nearly all actives have a fitted effect of over 70% in size
Target sequence (P83916 whole entry, looked up): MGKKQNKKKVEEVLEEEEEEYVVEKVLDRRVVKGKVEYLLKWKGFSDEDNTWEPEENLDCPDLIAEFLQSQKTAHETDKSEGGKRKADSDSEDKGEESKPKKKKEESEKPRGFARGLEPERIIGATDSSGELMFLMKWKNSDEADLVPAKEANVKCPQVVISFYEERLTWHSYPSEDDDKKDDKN
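AlphaScreen: HP1-beta (50 nM) preformed 30 min with biotin-H3(1-18)K9me3 peptide (50 nM) in PBS pH 7.4, 0.01% Tween-20. Compound added for 30 min at RT, then streptavidin donor/nickel chelate acceptor beads (10 ug/mL) for 30 min.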
Sfp inh: Sfp phosphopantetheinyl transferase inhibition | actives 3.5% (n = 310,000) | Potency, µM, for the others: largest response in the series, negative = inhibition, most hits filed as inhibitors | Q9F4F7 | Biochemical Sfp PPTase activity, qHTS | AID 1490;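 note: the enzyme is Sfp with the accession as filed and its product quenches rhodamine fluorescence; 0% = enzyme reaction without inhibitor and -100% = no enzyme wells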
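Sfp 15 nM + cpd, 15 min RT; start w/ rhodamine-CoA 5 uM, BHQ-2-YbbR 12.5 uM (final); 50 mM Hepes pH 7.6, 10 mM MgCl2, 0.01% NP-40, 0.01% BSA; read 525/598 nm at 0 and 30 min.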
G9a block: inhibitors of human histone lysine methyltransferase G9a; Q96KQ7; G9a H3K9 monomethylation, AlphaScreen, 2 h; Potency, µM (doses to about 102 µM), inactives show top-dose activity, negative = inhibition, hits mostly inhibitors; actives 8.8% (n = 350,000); AID 504332; note: % is set by controls: 0 for no effect and ±100 for the full control effect; nearly all actives have a fitted effect of over 75% in size
Target sequence (Q96KQ7 913-1193 limits assumed): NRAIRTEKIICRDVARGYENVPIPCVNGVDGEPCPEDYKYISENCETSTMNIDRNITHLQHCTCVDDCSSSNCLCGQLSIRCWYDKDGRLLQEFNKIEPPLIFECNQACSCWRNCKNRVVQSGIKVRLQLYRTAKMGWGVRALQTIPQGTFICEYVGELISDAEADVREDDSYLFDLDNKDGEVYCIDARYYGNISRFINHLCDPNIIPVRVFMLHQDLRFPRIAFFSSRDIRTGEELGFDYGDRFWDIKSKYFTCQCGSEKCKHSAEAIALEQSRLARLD
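G9a (20 nM) was preincubated 15 min with compound, then reacted 2 h at room temperature with 500 nM biotin-H3K9 peptide and 20 µM SAM. Monomethyl-H3K9 detected by AlphaScreen using anti-H3K9me1 antibody.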
JMJD2A Tudor inh: blocks the human JMJD2A Tudor domain; Potency, µM (doses to about 114 µM), for the others: at the top dose activity change, negative = inhibition, actives largely listed as inhibitors; actives 4.4% (n = 390,000); O75164; AID 504339; AlphaScreen JMJD2A-Tudor / H3K4me3 peptide binding; note: % is set by controls: 0 for no effect and ±100 for the full control effect; nearly all actives have a fitted effect of over 50% in size
An asterisk follows results filed as active; ? = inconclusive; nt = no result given; ! = a repeat was not active; [ ] = remark or other dose. Calls come from the whole dose curve; as a rule, active = well fitted curve in the direction sought with a large enough effect; inconclusive = small, poorly fitted or top-dose-only effect, or another doubt; inactive = no such curve, though single readings can be large; an effect the other way counts as inactive or inconclusive. Potency is the fitted concentration of half-maximal effect.

SMILES	L3MBTL1 block	BAZ2B inh	HP1b binding inh	Sfp inh	G9a block	JMJD2A Tudor inh
Cc1ccc(NC(=O)COC(=O)Cc2c[nH]c3ccccc23)cc1F	-9%	-35%	9%	nt	35µM*	?
CC(C)(C)N(NS(=O)(=O)c1ccc(F)cc1)c1ccccc1	nt	7%	27%	-30%	8.9µM*	?
COc1cc(CN(C(=O)COc2ccccc2)c2ccccn2)cc(OC)c1OC	nt	-1%	15%	nt	-1%[59 µM]	-12%
CCCN(CCC)C(=O)Cn1c(=O)n(-c2cccc(OC)c2)c(=O)c2c3c(sc21)CCCC3	nt	2%	24%	nt	-2%[59 µM]	-12%
Cc1ccc(CN2CCN(/N=C/c3cc([N+](=O)[O-])ccc3Cl)CC2)cc1	nt	32µM*	?	-7%	?	35µM*
O=C(NC(=S)Nc1ccccc1C(=O)O)c1ccc2ccccc2c1	-4%	-22%	-15%	45µM*	28µM*	-27%
CCCCC/C=C\C/C=C\C[C@H](O)/C=C/C=C\CCCC(=O)O	nt	nt	nt	9%	nt	nt
CCc1ccccc1NC(=O)c1ccc2c(c1)N(Cc1cccc(Cl)c1)C(=O)c1ccccc1S2(=O)=O	nt	1%	62%	nt	-3%[59 µM]	-8%
O=[N+]([O-])c1ccc(/C=N/Nc2nc(NCc3ccccc3)nc(N3CCOCC3)n2)cc1	?	-6%	57%	-9%	30%	-25%
Cn1c(=S)[nH]c2[nH]c(=O)cnc2c1=O	12%	-10%	25%	?	?	89µM*
COc1cccc(/C=N/NC(=O)C[n+]2ccccc2)c1O	16µM*	18µM*	39%	37%	-3%[59 µM]	45µM*
COCCNC(=O)c1ccc(-n2c(-c3ccccc3)cc3c2CCCCC3)cc1	nt	?	55%	nt	-7%[59 µM]	-13%
O=C(Nc1sc2c(c1C(=O)Nc1ccccc1Cl)CCCC2)c1ccccc1F	nt	13%	30%	nt	?	14%
COc1cc2c(cc1OC)C1O[C@](CCCCN3C(=O)c4ccccc4C3=O)(C2)Oc2cc(C)n(Cc3ccccc3)c(=O)c21	nt	?	nt	-6%	nt	nt
Cc1ccc(NC(=O)c2cc3c(-c4ccccc4)nn(-c4ccccc4)c3s2)cc1	nt	-2%	25%	nt	-4%[59 µM]	-12%
O=C(N/N=C/c1ccccn1)c1cc(-c2cccc3ccccc23)n[nH]1	-15%	-2%	?	10%	29%	?
C#CCOCCOCCOCCNc1nc(N2CCN(C(=O)CCCCCCCCCCNC(=O)[C@H](CCCCN)n3cc(CCO)nn3)CC2)nc(N2CCN(C(=O)CCCCCCCCCCNC(=O)[C@H](CCCCN)n3cc(C[C@@H](C)CC)nn3)CC2)n1	-11%	?	50µM*	nt	14%[2.33 µM]	22µM*
CCOc1cccc2c1OC(c1cc(OC)c(OC)c(OC)c1)N1N=C(c3ccc(C)o3)CC21 (configuration not stated)	-5%	?	11%	?	13µM*	-34%
CCOc1ccc(NC(=O)CCn2cccn2)cc1	nt	-8%	19%	nt	22%[59 µM]	-11%
COc1ccc([N+](=O)[O-])cc1/C=N/Nc1nn[nH]n1	28%	?	16%	-12%	45µM*	-6%
COCCn1c(=O)[nH]c(=O)c2c1nc(-c1ccc(-c3ccc(Cl)cc3[N+](=O)[O-])o1)n2Cc1ccccc1	-15%	?	?	?	8.9µM*	?
O=S(=O)(Nc1cc(S(=O)(=O)N2CCOCC2)ccc1N1CCOCC1)c1ccc2c(c1)OCCO2	-18%	0%	28%	2%	40µM*	-18%
COc1ccc(S(=O)(=O)Nc2ccc(S(=O)(=O)Nc3nccs3)cc2)cc1	nt	-3%	11%	24%	50µM*	-7%
O=C(NCc1ccc(Cl)cc1)c1ccc(Br)o1	nt	11%	22%	-6%	18µM*!	-23%
COc1ccc(C(=S)N2CCCCC2)cc1Br	-8%	-25%	-17%	20%	-33%	?
SMILES	L3MBTL1 block	BAZ2B inh	HP1b binding inh	Sfp inh	G9a block	JMJD2A Tudor inh
CNc1ccccc1C(C)(C)c1cc(-c2cc(C)cc(C)c2)no1	8%	-33%	23%	-16%	7%[59 µM]	-1%
Cc1ccc2oc(=O)c3cnn(CC(=O)N(C)c4ccc(F)cc4)c3c2c1	nt	-7%	-4%	nt	-5%[59 µM]	-21%
COc1cc(CNc2nc3c(C)cc(C)cc3s2)ccc1O	nt	50µM*	-18%	-6%	45µM*	?
CC1=C(C(=O)Nc2ccc(Cl)cc2)C(c2ccc(C(F)(F)F)cc2)n2nnnc2N1 (configuration not stated)	nt	-18%	37%	nt	-5%[59 µM]	-25%
O=C(NCc1ccc(F)cc1Cl)c1cc(=O)[nH]c2ccc(S(=O)(=O)N3CCCCC3)cc12	nt	-2%	26%	nt	6%[59 µM]	-9%
COc1ccc(/C=C/CN2CCN(CC(C)C)C(CCO)C2)cc1 (configuration not stated)	0%	-2%	24%	12%	?	-14%
COc1cc(NC(=O)c2ccc([N+](=O)[O-])o2)ccc1NC(=O)c1ccco1	nt	?	15%	-2%	?	4%
Cc1cc2c(c(/C=C/C(=O)c3ccccc3)c1)OC1(C=C2)Oc2ccccc2C(=O)N1C (configuration not stated)	-5%	?	16%	-2%	50µM*	-33%
c1ccc(Nc2ccccc2Nc2ccccn2)nc1	-9%	-7%	12%	5%	?	-21%
O=C(Nc1cc(C(=O)Nc2ccc(S(=O)(=O)O)cc2S(=O)(=O)O)cc(C(=O)Nc2ccc(S(=O)(=O)O)cc2S(=O)(=O)O)c1)Nc1cc(C(=O)Nc2ccc(S(=O)(=O)O)cc2S(=O)(=O)O)cc(C(=O)Nc2ccc(S(=O)(=O)O)cc2S(=O)(=O)O)c1	nt	nt	nt	6%	0.071µM*	nt
CCN(CC(=O)Nc1ccc(NC(C)=O)cc1)C(=O)/C=C/c1ccco1	-17%	-22%	9%	nt	50µM*	-7%
COc1ccc(-c2nc3ccc(Cl)cc3c(=O)n2Cc2ccccc2)cc1COc1ccc(NC(C)=O)cc1	nt	nt	nt	nt	nt	-14%
C=CCn1c(SCC(=O)Nc2cc(NC(C)=O)ccc2OC)nnc1-c1ccccn1	-6%	79µM*	16%	11%	-4%	?
Cc1c(NC(=O)c2sc3ccccc3c2Cl)cccc1-c1nc2ccccc2o1	nt	1%	-7%	nt	3%[59 µM]	-21%
CC(=O)N1N=C(c2cccc([N+](=O)[O-])c2)OC1c1ccc(Cl)cc1Cl (configuration not stated)	-27%	?	-19%	-7%	-24%	?
CCOC(=O)C(CC)Sc1ncnc2sc3c(c12)CCCC3 (configuration not stated)	nt	180%	130%	nt	168%[59 µM]	114%
CCN(CCCNC(=O)C1CCC(=O)N1Cc1ccc(C)cc1)c1cccc(C)c1 (configuration not stated)	-2%	?	-17%	4%	20%[0.501 µM]	?
Cc1ccc(CNC(=O)C2c3ccccc3C(=O)N(C)C2c2c[nH]c3ccccc23)o1 (configuration not stated)	nt	?	-4%	50µM*	?	-32%
CCN1CCN(c2ccc(S(=O)(=O)N3CCCCC3)cc2NC(=O)c2ccccc2)CC1	-6%	-11%	21%	nt	10µM*	-15%
O=C(CCNC(=O)c1ccccc1)Nc1cccnc1	nt	19%	-1%	0%	-26%	45µM*
COc1ccccc1CNc1nc(-c2cc(C)n(C)c2C)cs1	nt	40µM*	-37%	-59%	10µM*	40µM*

From PubChem BioAssay
